Records with an inconclusive call do not appear. Where a call stands in place of a potency, no number is given. Calls of active or inactive are those of the source. Calls come from the whole dose curve; as a rule, active = well fitted inhibition curve with a large enough effect; inconclusive = small, poorly fitted or top-dose-only effect; inactive = flat fitted curve, though single readings scatter.
Experiments:
Assay in all cases: qHTS profiling for inhibitors of Plasmodium falciparum proliferation (AID 504749); note: nearly all actives have a fitted effect of over 60% in size
Conditions in all cases: P. falciparum in erythrocytes, SYBR Green DNA, 72 h; series mostly up to 28.7 µM
[1] = test system: CP260
Method in brief: (§1)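 In a 72 h erythrocytic culture (37 C, humidified, 5% CO2) at 2.5% hematocrit and 0.3% starting parasitemia, compounds were tested; SYBR Green I in detergent lysis buffer stained parasite DNA overnight.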

[2] = test system: CP262
Method in brief: as §1

[3] = test system: CP266
Method in brief: as §1

[4] = test system: CP268
Method in brief: as §1

[5] = test system: CP269
Method in brief: as §1

[6] = test system: CP286
Method in brief: as §1

[7] = test system: CP291
Method in brief: as §1

[8] = test system: CP297
Method in brief: as §1

[9] = test system: CP305
Method in brief: as §1

[10] = test system: CP315
Method in brief: as §1

[11] = test system: CP325
Method in brief: as §1

[12] = test system: CP329
Method in brief: as §1

[13] = test system: CP335
Method in brief: as §1

[14] = test system: DFO2036
Method in brief: as §1

[15] = test system: DIV14
Method in brief: as §1

[16] = test system: DIV17
Method in brief: as §1

[17] = test system: DIV30
Method in brief: as §1

[18] = test system: Dd2
Method in brief: as §1

[19] = test system: CP265
Method in brief: as §1
Potency is the fitted concentration of half-maximal effect.

Row | SMILES | Potency [1] | Potency [2] | Potency [3] | Potency [4] | Potency [5] | Potency [6] | Potency [7] | Potency [8] | Potency [9] | Potency [10] | Potency [11] | Potency [12] | Potency [13] | Potency [14] | Potency [15] | Potency [16] | Potency [17] | Potency [18] | Potency [19]
1 | CCOC(=O)COc1ccc2c(C)c(CCN(CC)CC)c(=O)oc2c1Cl | inactive | inactive | inactive | inactive | inactive | inactive | inactive | inactive | inactive | inactive | inactive | inactive | inactive | inactive | inactive | inactive | inactive | inactive | 
2 | CO/N=C1\CN(c2nc3c(cc2F)c(=O)c(C(=O)O)cn3C2CC2)CC1CN (stereo unspecified) | 7.94 µM (active) | inactive |  | 12 µM (active) | 5.36 µM (active) | 7.94 µM (active) |  |  |  |  |  |  | 6.75 µM (active) |  |  |  |  | 10 µM (active) | 
3 | CC(=O)N/N=C/c1ccc([N+](=O)[O-])o1 | 7.94 µM (active) |  | inactive | inactive | inactive | inactive | inactive |  | inactive | inactive | inactive | inactive | inactive |  | inactive |  | inactive | 12.6 µM (active) | 
4 | CC(C)NC[C@@H](O)COc1cccc2ccccc12 | 12.6 µM (active) | inactive | inactive | inactive |  |  |  | inactive |  | inactive | inactive |  |  |  | 13.5 µM (active) | 9.53 µM (active) |  | 12.6 µM (active) | 10 µM (active)
5 | CNCCC(Oc1ccccc1C)c1ccccc1 (stereo unspecified) | inactive | inactive |  |  | inactive | inactive | inactive | inactive |  | inactive | inactive |  | inactive | inactive | 6.01 µM (active) | 6.75 µM (active) |  | 7.08 µM (active) | 
6 | CN(C)/N=N/c1nc[nH]c1C(N)=O | inactive | inactive | inactive | inactive | inactive | inactive | inactive | inactive | inactive | inactive | inactive | inactive |  | inactive | inactive | inactive | inactive | inactive | inactive
7 | NC(CS)C(=O)O (stereo unspecified) | 8.91 µM (active) | inactive |  |  |  |  |  |  |  | inactive |  | inactive |  | 12.6 µM (active) | 6.75 µM (active) | 9.53 µM (active) | 16.9 µM (active) |  | 
8 | O=c1c(-c2ccccc2)c1-c1ccccc1 | 8.91 µM (active) | inactive |  |  |  | 7.94 µM (active) |  |  |  |  |  |  |  |  |  | 10.7 µM (active) |  | 10 µM (active) | 
9 | C#C[C@]1(O)CC[C@H]2[C@@H]3CCc4cc(OC5CCCC5)ccc4[C@H]3CC[C@@]21C | inactive |  |  | inactive | inactive | inactive | inactive | inactive | inactive | inactive | inactive | inactive |  | inactive |  | inactive | inactive | inactive | 
10 | CCOC(=O)/C=C(C)/C=C/C=C(C)/C=C/c1c(C)cc(OC)c(C)c1C |  | inactive | inactive | inactive | inactive |  | inactive | inactive | inactive | inactive | inactive | inactive |  |  | inactive |  | inactive |  | 
11 | COC(=O)[C@H]1[C@H]2C[C@H]3c4[nH]c5ccccc5c4CCN3C[C@H]2CC[C@@H]1O |  | inactive | inactive | inactive | inactive |  | inactive | inactive | inactive | inactive | inactive | inactive | inactive |  | inactive | inactive | inactive |  | 
12 | O=C1OCCN1/N=C/c1ccc([N+](=O)[O-])o1 |  | inactive | inactive |  | inactive |  |  | inactive |  | inactive | inactive | inactive |  |  |  |  |  | 11.2 µM (active) | 
13 | CN(C)CCOc1ccccc1Cc1ccccc1 | 2.51 µM (active) |  |  |  |  |  |  | 4.26 µM (active) |  | inactive |  |  |  | 6.31 µM (active) | 8.49 µM (active) | 10.7 µM (active) | inactive | 5.01 µM (active) | 2.24 µM (active)

From PubChem BioAssay (NCATS)
